Tg IFNy HTS: inhibitors of Toxoplasma gondii growth with IFN-gamma; Toxoplasma gondii growth in IFN-gamma-treated host cells; stronger effect = lower value; activity change, negative = inhibition, % (no concentration beside the values); 69,000 tested, 3.8% active; in the data active means activity change below about -70%, passing the limit was not always enough;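 further: host cells are HeLa cells infected with Toxoplasma gondii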
Numbers without * were called inactive; i = inactive. The full list was thinned out, with hits kept by preference.

SMILES | Tg IFNy HTS
COCCN1CC[C@H]2OCC[C@@H](C(=O)N3CCCO3)[C@@H]2C1 | -6
Fc1ccc(CN2CCC3(CC(n4cnnc4)CO3)C2)cc1 (centres undefined) | 161
CC1CCN(C(=O)c2cc(=O)n(CC(=O)Nc3ccccc3C(F)(F)F)c3ccccc23)CC1 | -30
COc1ccc(CNCC(=O)Nc2cccc(C)c2C)c(OC)c1 | 1
Cc1ccc(CNC2=NCCNC23CCN(S(=O)(=O)c2cc(C)cc(C)c2)CC3)cc1 | -13
COc1ccc(-n2cccn2)c(-c2c(-c3ccccc3)ncn2CCCO)c1 | -7
COc1ccc2c(c1)NC1(CCN(S(=O)(=O)c3ccc4c(c3)CCCC4)CC1)c1cccn1-2 | 8
CCCCc1nc2cc(/C=C/C(=O)NO)ccc2n1CCN(CC)CC | -82*
O=C(CN1CCOC1=O)N1Cc2cnn(Cc3ccc(F)cc3)c2C1 | 5
Cc1cc(OCC(=O)Nc2ccc(C(=O)OCC(C)C)cc2)cc(C)c1Cl | -55
CCOC(=O)c1sc(NC(=O)CSc2n[nH]c(-c3ccccn3)n2)c(C#N)c1C | -108*
COc1ccc(C2NCCc3c2[nH]c2ccccc32)cc1CN1CCN(c2ccc([N+](=O)[O-])cc2)CC1 (centres undefined) | -117*
COC(=O)[C@@H]1C[C@@H](NC(=O)NCc2ccccc2F)CN1C | -6
Cc1cccn2cc(C(=O)Nc3cccc(N4CCCCS4(=O)=O)c3)nc12 | 197
O=C(Nc1ccc(-c2nc(-c3ccccc3)co2)cc1)NC1CCCCC1 | -5
COc1ccccc1Cn1ncc2c1CCCC2NC(=O)c1cc(-c2cccs2)no1 (centres undefined) | -77*
O=C(c1ccccc1Br)N1CCc2c([nH]c3ccccc23)C1c1ccc(F)cc1 (centres undefined) | 47
CCOc1cc(C(=O)Nc2ccc3c(c2)CCC(=O)N3)cc(OCC)c1OCC | 9
CS(=O)(=O)N1C[C@H]2COC[C@@H](C(=O)N3CCCO3)[C@H]2C1 | 14
CC(Nc1ncnc2ccccc12)c1ccccc1 (centres undefined) | -93*
COc1cc2c(cc1OC)CN(CCc1ccc(NC(=O)c3cccc4c(=O)c5cccc(OC)c5[nH]c34)cc1)CC2 | -84*
COc1ccc2[nH]c(=O)c(C3CC(=O)Nc4c3c(C(C)C)nn4C)cc2c1 (centres undefined) | -1
Cc1cccc(-c2ccc(C3[C@@H]4CN(C(=O)c5ccncc5)C[C@H]3N4)cc2)c1 (some centres undefined) | -7
CC(C)Oc1ccc(-c2noc(-c3c(O)c4ccccc4n(C)c3=O)n2)cc1 | -26
CS(=O)(=O)N1CCCC(Cc2ccc(Cl)nc2)C1 (centres undefined) | -6
SMILES | Tg IFNy HTS
COc1ccc(-c2n[nH]c(=S)n2Cc2ccccc2)cc1 | 53
CC(=O)N1C[C@@H](NC(=O)c2nccn2C)[C@@H]2OCCC[C@@H]21 | -11
CCn1c(=O)c(-c2ccn[nH]2)cc2c(C)nc(N)nc21 | -74*
COCCNC(=O)c1nc(-c2cccc(F)c2)n2c1CCCCC2 | 94
O=C(Nc1ccccc1-c1ccccc1)c1ccc2c(c1)[nH]c(=O)n2C1CCCC1 | -92*
CCN1c2cc(C)ccc2-n2cccc2C12CCN(S(=O)(=O)c1c(C)noc1C)CC2 | 64
O=C1NC(Cc2ccc(F)cc2)(C2CCNCC2)C(=O)N1CCn1ccnc1 (centres undefined) | -59
Cc1ccsc1CN(C)Cc1coc2ccccc2c1=O | 7
COCC(=O)O[C@]1(CCN(C)CCCc2nc3ccccc3[nH]2)CCc2cc(F)ccc2[C@@H]1C(C)C | -72*
CCCn1c(=O)c(-c2nc(-c3cccc(Cl)c3)no2)c(O)c2ccccc21 | -2
CC(Nc1ccc(-c2nccn2C)nn1)c1ccccc1 (centres undefined) | 205
COc1ccc2c(c1)NC1(CCN(C(=O)Cc3ccc(OC)c(OC)c3)CC1)c1cccn1-2 | 22
CN1C/C=C/CCOc2cccc(c2)-c2ccnc(n2)Nc2cccc(c2)C1 | -84*
CCCc1ncncc1C(=O)N1CCCC2(CNC(=O)O2)C1 (centres undefined) | 41
CCc1cnc(-c2cc(C)ccc2OC)nc1 | 1
CC(=O)Nc1ccc(Nc2nc(-c3nnc(-c4ccccc4)o3)nc3ccccc23)cc1 | 47
Cc1nc(CCNC(=O)C2CCN(S(=O)(=O)c3ccc(F)c(F)c3)CC2)cs1 | 26
Cc1cc(C)c2c(=O)n(Cc3nc(-c4ccccc4Cl)oc3C)c(=O)n(-c3ccccc3)c2n1 | 2
Cc1ccc(CN2CCC3C2CC(=O)N3CCN2CCOCC2)cc1 (centres undefined) | 7
Cc1cc(C)n(S(=O)(=O)c2ccccc2)n1 | -3
CC1CCCCN1S(=O)(=O)c1ccc(NC(=O)c2cnccn2)cc1 (centres undefined) | 58
COc1ccc(-c2sncc2-c2ccccc2)cc1 | -109*
CC(CCc1ccccc1)NC(=O)c1cc2ccccc2o1 (centres undefined) | 13
CCC(NC(=O)CC(=O)Nc1ccc(C)c(Cl)c1)c1nc(C)no1 (centres undefined) | -5
COc1ccc(-c2nc(-c3ccncc3)[nH]c(=O)n2)cc1 | 44
COc1ccc2c(c1)CC(NCCSc1ncn[nH]1)CC2 (centres undefined) | 9
